Experimental data published in PMC4336329 (PLoS ONE, 2015).
The campaign covered roughly 310,000 compounds. About 2,200 (0.71%) showed an effect of 50% or more. The effect is printed as a negative number. This excerpt belongs to a sample that is enriched for strong results.

Target: human ether-à-go-go-related gene (hERG) potassium channel (human, UniProt Q12809)
Test: primary screen, population patch clamp on CHO cells stably expressing hERG; higher = less effect of the substance

Sequence of human ether-à-go-go-related gene (hERG) potassium channel (Q12809 whole entry, looked up): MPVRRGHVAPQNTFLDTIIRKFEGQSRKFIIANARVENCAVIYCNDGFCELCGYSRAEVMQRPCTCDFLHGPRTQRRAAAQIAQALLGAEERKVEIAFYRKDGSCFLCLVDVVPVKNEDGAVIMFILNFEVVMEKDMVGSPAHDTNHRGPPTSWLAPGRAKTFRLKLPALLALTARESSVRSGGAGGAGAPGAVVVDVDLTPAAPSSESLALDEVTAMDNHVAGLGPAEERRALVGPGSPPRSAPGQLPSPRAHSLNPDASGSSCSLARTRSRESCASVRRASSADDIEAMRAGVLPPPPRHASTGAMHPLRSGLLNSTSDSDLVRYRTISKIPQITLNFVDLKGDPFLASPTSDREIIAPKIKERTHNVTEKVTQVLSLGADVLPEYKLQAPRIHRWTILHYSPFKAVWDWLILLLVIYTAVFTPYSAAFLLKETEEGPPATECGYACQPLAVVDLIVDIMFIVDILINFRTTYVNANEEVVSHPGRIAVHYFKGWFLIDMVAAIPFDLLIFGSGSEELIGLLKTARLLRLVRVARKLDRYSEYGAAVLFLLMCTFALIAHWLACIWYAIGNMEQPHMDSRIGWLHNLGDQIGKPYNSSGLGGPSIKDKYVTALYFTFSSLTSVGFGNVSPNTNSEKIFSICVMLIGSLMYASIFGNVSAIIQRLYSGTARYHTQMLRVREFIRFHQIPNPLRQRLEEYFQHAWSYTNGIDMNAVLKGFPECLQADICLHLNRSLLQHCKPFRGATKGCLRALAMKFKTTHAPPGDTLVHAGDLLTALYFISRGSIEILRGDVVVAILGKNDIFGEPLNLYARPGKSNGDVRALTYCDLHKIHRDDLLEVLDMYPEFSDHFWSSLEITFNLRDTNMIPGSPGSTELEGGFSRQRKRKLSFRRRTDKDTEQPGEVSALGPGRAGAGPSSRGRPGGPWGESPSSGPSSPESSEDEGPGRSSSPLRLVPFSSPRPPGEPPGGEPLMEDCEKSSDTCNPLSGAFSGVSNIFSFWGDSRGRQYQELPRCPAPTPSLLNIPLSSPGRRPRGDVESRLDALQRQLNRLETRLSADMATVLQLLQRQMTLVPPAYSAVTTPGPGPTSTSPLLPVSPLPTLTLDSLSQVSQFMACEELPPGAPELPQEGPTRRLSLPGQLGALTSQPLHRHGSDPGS

Structure (SMILES)	hERG current change (%, negative = inhibition) at 1uM [%]
COc1ccc(/C=C/c2c([N+](=O)[O-])c(=O)n(C)c(=O)n2C)cc1OC	5.36
CCc1nnc(NC(=O)C2CCCN2C(=O)Nc2ccc(C)cc2)s1 (stereo not shown)	8.89
CN=C1c2c(-c3ccccc3)c3cc(OC)ccc3n2CCN1C.Cl	-31.6
COc1ccc(OC)c(N/C(N)=N/c2nc(C)cc(C)n2)c1	-26.5
COCCOc1ccc(C(F)(F)F)cc1NC(=O)c1ccc(C(F)(F)F)cc1	4.7
Fc1ccc(NC(=S)N2CCN(C/C=C/c3ccccc3)CC2)c(F)c1	13
Cc1c(S(=O)(=O)N2CCN(c3cccc(Cl)c3)CC2)c(=O)n(C)c(=O)n1C	5.16
Cc1ccccc1C(=O)Nc1ccnc(-c2ccncc2)n1	14.1
N#Cc1ccc(OCc2cccc(S(=O)(=O)N3CCOCC3)c2)cc1	-57.3
CC(C)=CCN1CCN(Cc2cccn2-c2nccs2)CC1CCO (stereo not shown)	-1.62
Cc1ccccc1C(=O)Nc1ccnn1C1CCN(CCCc2ccccc2)CC1	-84.5
CC1CCN(C(=O)COC(=O)c2cn(C)c3ccccc23)CC1	7.49
CC(Oc1ccccc1)C(=O)N=C1SC2CS(=O)(=O)CC2N1CCc1ccccc1 (stereo not shown)	8.75
COCCNC(=S)N(Cc1cccs1)Cc1cc2cccc(C)c2[nH]c1=O	15.9
Cn1c2ccccc2c2nnc(SC3CCOC3=O)nc21 (stereo not shown)	3.35
COc1cc(NC(=O)CCS(=O)(=O)c2ccc3nc(C)sc3c2)cc(OC)c1OC	15.8
C[n+]1c2n(c3ccccc31)N=C(c1ccc(Br)cc1)CS2.[Br-]	-53.1
COc1ccc(Br)cc1C(=O)Nc1ccccc1N1CCN(C(=O)c2ccccc2)CC1	7.55
COc1ccc(CN2CCCC(C(=O)c3ccc(Cl)cc3)C2)cc1Cn1cccn1 (stereo not shown)	-78.4
CCC1(C)Cc2ccccc2-c2nc3n(c(=O)c21)CCS3 (stereo not shown)	12
CCc1nc2scc(-c3ccccc3)c2c(=O)n1N	2.81
COc1cccc(CN2CCN(Cc3cccn3-c3cccnc3)CC2CCO)c1 (stereo not shown)	-62.2

Structure (SMILES)	hERG current change (%, negative = inhibition) at 1uM [%]
CSc1cccc(NC(=S)N(CCCN2CCCC2)Cc2cccs2)c1	-17.9
Cl.c1ccc(CNc2nc(NCc3ccccc3)c3ccccc3n2)cc1	16.8
Cc1ccc(-c2nc(N3CCN(C)CC3)c3ccccc3n2)cc1.Cl	3.62
CCCCN(CCCC)CCCNC(=O)C12CN(Cc3ccccc3)CC1C(c1cccc([N+](=O)[O-])c1)=NO2 (stereo not shown)	-53.1
OC(COC(c1ccccc1)c1ccccc1)CN1CCc2ccccc2C1 (stereo not shown)	-75.3
CC(C)(C)CN1CCC(n2nccc2NC(=O)c2ccccc2Cl)CC1	4.68
CC(COc1ccccc1)N1CCC(CO)(CCc2ccccc2)CC1 (stereo not shown)	-84.8
O=C(COc1ccccc1)N1CCN(C2CCCC2)CC1.O=C(O)C(=O)O	8.65
COc1ccc(C(=O)OCCc2sc[n+](CC(=O)c3ccccc3)c2C)cc1.[Br-]	9.69
O=[N+]([O-])c1ccc(-n2nncc2-c2ccccc2)cc1	0.0452
O=C(CNC(=S)N(CCCN1CCOCC1)Cc1cccs1)NCc1ccc(Cl)cc1	-61.3
Cc1cc(=O)nc2c3ccccc3n(CC(=O)NCCCN3CCCC3=O)n12	10.4
O=C(COc1ccccc1)N1CCN(S(=O)(=O)c2cccs2)CC1	-7.49
O=c1[nH]c(CN2CC=C(c3ccccc3)CC2)nc2scc(-c3cccs3)c12	14.1
Cc1ccc(Cn2c(=N)c(C(=O)NCCN3CCOCC3)cc3c(=O)n4ccccc4nc32)cc1	-8.25
O=C(c1cccc(C(F)(F)F)c1)C1CCCN(Cc2ncc[nH]2)C1 (stereo not shown)	11.1
Cc1ccc(-n2[nH]c(C)c(/C=N/Nc3ccc([N+](=O)[O-])cc3[N+](=O)[O-])c2=O)cc1C	9.38
Cc1cccc(NC(=O)NC2(C(=O)NCc3ccco3)CCCCC2)c1	2.75
COCCNc1c2c(nc3c(-c4ccccc4)c(C)nn13)CCCC2	5.77
Cn1ccc(NC(=O)c2ccc(Cl)cc2)n1	11
COC(=O)c1[nH]c2ccccc2c1NC(=O)CN1CCN(C/C=C/c2ccccc2)CC1	-84.4
CCCc1ccc(-c2cc(C(=O)NCCc3ccc(S(N)(=O)=O)cc3)c3ccccc3n2)cc1	16.3

Structure (SMILES)	hERG current change (%, negative = inhibition) at 1uM [%]
C=CCN1C(=O)C(CC(=O)NCC)SC1=Nc1ccccc1CC (stereo not shown)	11.7
Cc1ccc(NC(=O)N(Cc2nc3ccccc3c(=O)[nH]2)Cc2cccs2)cc1	5.74
C/C(=N/NC(=O)c1ccco1)c1cccc(NC(=O)c2ccc(C)o2)c1	-8.71
CCOC(=O)CC1C(=O)NCCN1S(=O)(=O)c1ccc(Br)cc1 (stereo not shown)	6.26
Cc1nn(C(C)C(=O)Nc2ccc(Cl)cn2)c(C)c1[N+](=O)[O-] (stereo not shown)	2.84
O=C(CCCOc1ccc(Cl)cc1)NC1CCCCC1	12.5
CN(C)CCCNC(=O)/C(=C/c1ccc(-c2ccc([N+](=O)[O-])cc2)o1)NC(=O)c1ccccc1	-52.5
Cc1cccc(NC(=O)CN2CCN(C(=O)C3CCN(C(=O)/C=C/c4ccccc4)CC3)CC2)c1C	-56.6
CC1CCCCC1NC(=O)CCNS(=O)(=O)c1ccc(Cl)cc1 (stereo not shown)	7.29
CNCc1cc2ccc(C)cc2[nH]c1=O	-6.99
CCOC(=O)C1(Cc2ccccc2)CCN(Cc2ccc(C)s2)CC1	-2.06
COc1ccc(CCC(=O)N2CCN(c3ccc([N+](=O)[O-])cc3)CC2)cc1OC	-76.1
COc1cccc(CC2(CO)CCCN(Cc3cc(F)ccc3-n3cccn3)C2)c1 (stereo not shown)	-85.1
CN(Cc1ccccc1)C(=O)c1ccc(NC2=NC3CS(=O)(=O)CC3S2)cc1 (stereo not shown)	-3.47
CN1CCN(C(c2ccc(C(F)(F)F)cc2)c2ccc3cccnc3c2O)CC1 (stereo not shown)	7.36
CCCn1c(SCC(=O)Nc2nonc2C)nnc1-c1ccoc1C	5.83
Cn1c(CN2CCN(C(=O)c3ccccc3)CC2)nc2cc([N+](=O)[O-])ccc21	-29.6
Cc1ccc(C(=O)N/C(=C\c2ccc(-c3ccccc3[N+](=O)[O-])o2)C(=O)NCCCN(C)C)cc1	-14.9
NC(=O)[C@H]1CC2(CC(c3cccc(NC(=O)CC(c4ccccc4)c4ccccc4)c3)=NO2)CN1C(=O)CC(c1ccccc1)c1ccccc1 (stereo partly shown)	14.8
CCn1cnc2cc(NCc3nc4ccccc4n3Cc3ccccc3)ccc21	-15.2
CN(C)c1ccc(/C=N/NC(=O)c2ccn(C)n2)cc1	9.92
O=c1c([N+](=O)[O-])c(N2CCCC2)c2ccccc2n1-c1ccccc1	4.99

Structure (SMILES)	hERG current change (%, negative = inhibition) at 1uM [%]
Cc1ccc(NC(=O)C(C)Sc2nnc(-c3cccnc3)n2-c2ccccc2)cc1 (stereo not shown)	-86.2
Cc1ccc(S(=O)(=O)N2CCOC23CCN(C(=O)C(=O)NCCC(C)C)CC3)cc1	4.48
COc1ccc(CN2CCSc3sccc3C2=O)cc1	3.85
Cc1ccc(S(=O)(=O)c2cc3c(=O)n4ccccc4nc3n(CCCN3CCOCC3)c2=N)cc1C	2.37
C[C@H](NC(=O)N1CCn2c1nc1ccccc12)C(=O)NCCc1ccccc1	17.4
O=c1[nH]c(C2CCCN(S(=O)(=O)c3ccc(F)cc3)C2)nc2c1nnn2Cc1ccccc1 (stereo not shown)	7.82
O=S(=O)(NC1CC1)c1ccc(F)c(F)c1	10.1
Br.O=C(CN1C2=NCCCN2c2ccccc21)c1cccc(Br)c1	-28.6
COc1ccc(CNC(=S)NC2CCCC2)cc1	9.23
CCN(CC)S(=O)(=O)c1cccc(NC(=O)c2ccc(C#N)cc2)c1	3.29
O=C1N(C2CCCC2)C[C@@H]2C[C@@H](c3cccn3-c3nccs3)N3CCC[C@@]123	-60.3
O=C(CCN1CCOCC1)Nc1ccc2c(c1)CCC2	3.78
O=C(N/C(=C/c1ccccc1)C(=O)N1CCCCC1)c1ccc(Br)o1	-0.572
CCN(CC)S(=O)(=O)c1cccc(C(=O)Oc2cccc(NC(=O)c3cccs3)c2)c1	7.05
COc1cccc(CCc2nnc(N)s2)c1	13.2
CN1CCN(C(=O)/C(=C/c2cccs2)NC(=O)c2ccco2)CC1	-62.1
Brc1ccc2c(c1)OCCOCCOCCOCCOCCO2	-78.6
COC(=O)c1ccc2c(c1)C(C)(C)C(/C=C/c1ccccc1O)=[N+]2C.[I-]	-7.78
Cc1[nH]n(-c2ccc([N+](=O)[O-])cc2)c(=O)c1C=NCCN1CCN(C(=O)C(C)C)CC1	-19.5
